Results as given in PubChem BioAssay.
Values without a mark were called inactive. No rule for the calls is given here.

system: Aerobactin synthetase IucA (Klebsiella pneumoniae, hypervirulent); assay: biochemical IucA inhibition screen of LOPAC library by absorbance (AID 1346212); conditions: IucA enzyme assay, absorbance (OD) readout; stronger effect = lower value;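 tested at 8 µM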;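 also: 100% = no compound wells and 0% = no enzyme wells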

Going from `CN1CCc2ccccc2Cc2[nH]c3ccccc3c2CC1` to `CN1CCc2cc(O)c(O)cc2C(c2ccccc2)C1` (stereo not given), the remaining activity falls from 107% to 105%.

Compared with `CC1=C(/C=C/C(C)=C/C=C/C(C)=C/C(=O)Nc2ccc(O)cc2)C(C)(C)CCC1`, `CC1=C(/C=C/C(C)=C/C=C/C(C)=C/C=C/C=C(C)/C=C/C=C(C)/C=C/C2=C(C)C(=O)[C@@H](O)CC2(C)C)C(C)(C)C[C@H](O)C1=O` is higher in remaining activity: 97.1% for the first, 107% for the second.

Compared with `Cn1ccc2cc3c(cc21)CCN3C(=O)Nc1cccnc1`, `COc1ccccc1NC(=O)Nc1nc(-c2cccnc2)nc2ccccc12` is higher in remaining activity: 102% for the first, 105% for the second.

Going from `COc1ccc([C@@H]2Sc3ccccc3N(CCN(C)C)C(=O)[C@@H]2OC(C)=O)cc1` to `CC[n+]1c(/C=C/C=C2/N(C)c3ccccc3C2(C)C)sc2ccccc21`, the remaining activity falls from 109% to 93.2%.

First: O=c1[nH]c2cc(C(F)(F)F)ccc2n1-c1cc(C(F)(F)F)ccc1O
Second: C[C@H](Cc1ccc(O)c(O)c1)[C@@H](C)Cc1ccc(O)c(O)c1
The remaining activity of the first is lower: 112% for the first, 117% for the second.

First: O=C1NCN(c2ccccc2)C12CCN(CCCC(c1ccc(F)cc1)c1ccc(F)cc1)CC2
Second: CCNC(=O)N1CCN(CCCC(c2ccc(F)cc2)c2ccc(F)cc2)CC1
The remaining activity of the first is lower: 104% for the first, 112% for the second.

First: COc1cc2ncc(-c3ccccc3)nc2cc1OC
Second: COc1cc(OC)c(/C=C2/C(=O)Nc3ccccc32)c(OC)c1
The remaining activity of the first is higher: 120% for the first, 99.3% for the second.

First: CC1=C(C(=O)O)N2C(=O)[C@@H](NC(=O)[C@H](N)c3ccccc3)[C@H]2SC1
Second: CN1[C@@H]2CC[C@H]1CC(OC(=O)[C@H](CO)c1ccccc1)C2 (stereo not given in full)
The remaining activity of the first is higher: 118% for the first, 107% for the second.

First: CCCC[C@@]1(C2CCCC2)Cc2cc(OCC(=O)O)c(Cl)c(Cl)c2C1=O
Second: CC(C)(Sc1ccc(CCN(CCCCC2CCCCC2)C(=O)NC2CCCCC2)cc1)C(=O)O
The remaining activity of the first is lower: 106% for the first, 119% for the second.

Going from `Nn1nnc2ccccc21` to `N=C(N)N1CCc2ccccc2C1`, the remaining activity falls from 115% to 106%.

Compared with `COc1ccccc1N1CCN(CCCCN2C(=O)c3ccccc3C2=O)CC1`, `COc1ccccc1N1CCN(CCN(C(=O)C2CCCCC2)c2ccccn2)CC1` is higher in remaining activity: 113% for the first, 119% for the second.

First: C[N+]1(C)[C@@H]2CC(OC(=O)[C@H](CO)c3ccccc3)C[C@H]1[C@@H]1O[C@@H]12 (stereo not given in full)
Second: Cc1ccccc1CNc1ncnc2c1ncn2[C@@H]1O[C@H](CO)[C@@H](O)[C@H]1O
The remaining activity of the first is lower: 112% for the first, 122% for the second.

Compared with `NC1C=CC=C(C(=O)O)C1` (stereo not given), `CC(C)Cc1ccc([C@H](C)C(=O)O)cc1` is lower in remaining activity: 125% for the first, 111% for the second.

Going from `CN(C)CCCO[C@@H]1[C@H]2OC(C)(C)O[C@H]2O[C@@H]1[C@H](O)CO` to `CCCCCCCCCCCCCCC[C@H](O)[C@H](N)CO`, the remaining activity falls from 113% to 83.3%.

Going from `O=C(Nc1ccccc1)c1cc([N+](=O)[O-])ccc1Cl` to `COc1cccc(-c2cc(=O)c3ccccc3o2)c1N`, the remaining activity falls from 115% to 95.7%.

First: CCCCCCCCCCCCCCSCC(=O)O
Second: CCCCCCCCCCCCCCCC(=O)NCC(COP(=O)([O-])OCC[N+](C)(C)C)OCC (stereo not given)
The remaining activity of the first is higher: 105% for the first, 74.4% for the second.

First: CCOC(=O)C1=C(C)NC(C)=C(C(=O)OC)C1c1cccc([N+](=O)[O-])c1 (stereo not given)
Second: O=C1C(SCCO)=C(SCCO)C(=O)c2ccccc21
The remaining activity of the first is lower: 112% for the first, 117% for the second.

Going from `O=C(NCCNCC(O)COc1ccc(O)cc1)N1CCOCC1` (stereo not given) to `CNC[C@H](O)c1ccc(O)c(O)c1`, the remaining activity falls from 118% to 94.5%.

Compared with `NCC(O)C1CCCCCCC1` (stereo not given), `C1CCC(N=C(NC23CC4CC(CC(C4)C2)C3)N2CCOCC2)CC1` is higher in remaining activity: 92.7% for the first, 122% for the second.

Going from `N[C@@H](CCC(=O)N[C@@H](CSN=O)C(=O)NCC(=O)O)C(=O)O` to `CN1CC[C@]2(CCN3CCc4c(oc5ccccc45)[C@@H]3C2)N(C)C1=O`, the remaining activity falls from 119% to 109%.
